In the supplement of paper PMC10338343:
± gives the standard deviation.

System: MILI (PIWIL2) piRISC loaded with L1MC piRNA (26 nt)
Test: pre-steady-state target cleavage rate (min^-1); guide: L1MC piRNA 5'p-UAACUAAAUACUAUGCAAGCUGUAGG; MIWI and MILI are mouse PIWI proteins and EfPiwi is from a freshwater sponge; tags in brackets are library labels; higher = faster piRNA-guided slicing of the target
How it was run: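 For Cleave-'n-Seq, a transcribed, DNA-blocked target RNA library […] met 1 nM active affinity-purified piRISC with one synthetic guide at 33 °C for 0–8 or 0–960 min in HEPES–potassium acetate buffer, with or without 500 nM GTSF1 partner protein. Uncleaved targets were sequenced and normalised to depth and weakly complementary targets, with three trials pooled and k3 capped at 0.0001 min^-1. A burst-and-steady-state fit supplied the pre-steady-state cleavage rate.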

[1] = auxiliary factor: 500 nM mouse GTSF1
[2] = auxiliary factor: none (no GTSF1)
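Also: 1 nM active piRISC with 0.1 nM target library at 33 °C single turnover.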

Sequence | pre-steady-state target cleavage rate [1] | pre-steady-state target cleavage rate [2]
UCCUGGAUGUCGAACCAUAGUAUUUAGUUUA | 0.00592 ± 0.0031 | 
UCCUGGUACAGCUUGCAUCAGUAUUUAGUUA | 0.0101 ± 0.0042 | 
UCCUCCUACAGCUUGCAUACUUUUUAGUUA | 0.00693 ± 0.0043 | 
UCCUCCUACAGCUUGCAUAGUUAAAUCAAA [g10:g26:cont:t1A] | 0.0191 ± 0.0072 | 
UCCUGCUACAGGUUGCAUAGUAUUUACUUA | 0.0231 ± 0.011 | 
UCCUGGAUGAGCUUGGAUAGAAUUUAGUUA | 0.0131 ± 0.0067 | 
UCCUGGAUGUCCUUGCAUAGUAUUUACUAA | 0.0464 ± 0.011 | 
UCCUGGAUGUCGAACGUUAGUAUUUAGUUA | < 0.0001 | 
UCCUCCUACACGAUGCAUAGUAUUUUCAAA | 0.0649 ± 0.017 | 
UCCUGGAUCAGCUACCAUAGUAUUUACAAA |  | < 0.0001
UCCUGGAAGUCCUUGCAUAGUAUUUACAAA | 0.0598 ± 0.018 | 
UCCUGGAACACCUUGCAUAGUAUUUUCAAA | 0.0441 ± 0.015 | 
UCCUGGAUGUCGUUGGAUAGUAUUUAGUUA | 0.0108 ± 0.0042 | 
UCCUGGAUGUCGAUCCAUUGUAUUUAGUUA |  | < 0.0001
UCCUGGAUGUCCUUGCAUAGUAUAAUCAAA [g8:g19:cont:t1A] | 0.00606 ± 0.0037 | 
UCCUGGUAGAGCUUGCAUAGUAUUUUCAAA | 0.00621 ± 0.0031 | 
UCCUCCUACAGCUUGCAUAGUAUGUUAGUUA | 0.126 ± 0.022 | 
UCCUGGAACAGCUUGCAUAGUUUUUACAAA | 0.00599 ± 0.0038 | 
UCCUGGAUGUGCUUCGUUAGUAUUUAGUUA | 0.00476 ± 0.0034 | 
UCCUCCUACAGCUUGCAUAGAUUUUACAAA | 0.0174 ± 0.0071 | 
UCCUGGUACAGCUUGCAUAGUAAAAAGUAA | 0.031 ± 0.013 | 
UCCUGGAUCAGCUUGCAUAGUAAAAAGAAA | 0.0472 ± 0.015 | 
UCCUGGAUGUCGAAGCAUAUUAUUUAGUUA | 0.00703 ± 0.0037 | 

Sequence | pre-steady-state target cleavage rate [1] | pre-steady-state target cleavage rate [2]
UCCUGGAUGUCGAACGUAUGUAUUUACAAA |  | < 0.0001
UCCUGGAUCAGCUUGCAUAGUAUAUAGAAA | 0.115 ± 0.03 | 
UCCUGGAUGUCGAAGCAUAGUAUUUACGUUA | 0.0359 ± 0.0066 | 
UCCUGGAUGUCGUUGCAUAGUAUAAUGUUA | 0.0201 ± 0.011 | 
UCCUGGAUGUCGAUACAUAGUAUUUAGUUA | 0.0231 ± 0.0046 | 
UCCUGGAUGUCGAACGAAUCUAUUUAGUUA |  | < 0.0001
UCCUGGAUGAGCUUGCUAUCAUAAAUCAAA [g15:g21:cont:t1A] |  | < 0.0001
UCCUGGAUGUCGAACGUAAGUAAUUUGUUA |  | < 0.0001
UCCUGGAUGUCGAACGUAACAAUUUAGUUA |  | < 0.0001
UCCUGGAUGUGCUUGCAUACAUAAAUCAAA [g12:g20:cont:t1A] |  | < 0.0001
UCCUGGAUGUCGAACCAAAGUAUUUAGUAA |  | < 0.0001
UCCUGGAUGUCGAAGCAUAGUAUAUUAGUUA | 0.0302 ± 0.0085 | 0.00411 ± 0.0026
UCCUGGAUGUCCUUGGAUAGUAUUUAGUAA | 0.121 ± 0.019 | 0.00376 ± 0.0019
UCCUGGAUCAGCAACCAUAGUAUUUAGAAA | 0.00948 ± 0.0046 | < 0.0001
UCCUGGUACAGCUUGCUUUGUAUUUAGUUA | 0.123 ± 0.017 | 0.0068 ± 0.0025
UCCUGGAUCAGCUUGCUUAGUAUUUACUUA | 0.203 ± 0.025 | 0.00642 ± 0.0022
UCCUGGAUGAGCUUGCAUAGUAUUUUAGUUA | 0.163 ± 0.019 | 0.00807 ± 0.0028
UCCUGCUACAGCUUCAUAGUAUUUAGUUA | 0.231 ± 0.019 | 0.00508 ± 0.0025
UCCUGGAUGAGCUUGCAAAGUAUUUAGUAA | 0.085 ± 0.015 | 0.00635 ± 0.0025
UCCUGGAUGAGCUUGCUAGUAUUUAGUUA | 0.00709 ± 0.0035 | 0.00421 ± 0.0027
UCCUGGAUGUCGUUGCAUAGUAAUUAGUUA | 0.116 ± 0.022 | 0.00563 ± 0.002
UCCUGGAUGAGCAUGCAUAGUAAUUAGUUA | 0.156 ± 0.021 | 0.00824 ± 0.0028
UCCUGGAACAGCUUGCAAUGUAUUUAGUAA | 0.0829 ± 0.011 | 0.00326 ± 0.0026

Sequence | pre-steady-state target cleavage rate [1] | pre-steady-state target cleavage rate [2]
UCCUGGAUGUCCUUGCAUAGUGAUUUAGUUA | 0.0104 ± 0.0052 | 0.00503 ± 0.0028
UCCUGGUACAGGUUGCAUAGUAUAUAGUUA | 0.42 ± 0.089 | 0.00855 ± 0.0029
UCCUGGAUGUGCUUGGAUAGUAAUUAGUUA | 0.0687 ± 0.014 | 0.00472 ± 0.0026
UCCUGGAUGUCGUAGCAUAGUAUAUAGUUA | 0.0653 ± 0.016 | 0.0048 ± 0.0023
UCCUGGAUCAGCUAGCAUAGUAUAUAGUUA | 0.22 ± 0.02 | 0.00644 ± 0.0023
UCCUGGAUGUCCUUGGAUAGUAUAUAGUUA | 0.165 ± 0.035 | 0.0038 ± 0.0025
UCCUGGAUGUCGUUGCAUAGUAUUUUAGUUA | 0.125 ± 0.02 | 0.00632 ± 0.0029
UCCUGGAACAGCUUGAUAGUAUUUAGUUA | 0.11 ± 0.013 | 0.00612 ± 0.0022
UCCUCCUACUGCUAGCAUAGUAUUUAGUUA | 0.232 ± 0.015 | 0.006 ± 0.0021
UCCUGGAACAGCUUCGAUAGUAUUUAGUAA | 0.167 ± 0.019 | 0.00446 ± 0.0025
UCCUGGAUGUCGUUGGCAUAGUAUUUAGUUA | 0.0621 ± 0.015 | 0.0049 ± 0.003
UCCUGGAUGUCGUUGCAUAGUAUAAAGUUA | 0.0728 ± 0.018 | 0.00407 ± 0.0022
UCCUGGAUGUCCUUGCAAAGUAUUUAGUUA | 0.0392 ± 0.0098 | 0.00687 ± 0.002
UCCUGGAUGUGCUAGCAUAGUAUUUUGUUA | 0.0587 ± 0.011 | 0.00334 ± 0.0025
UCCUGGAUGAGGUUGCAAAGUAUUUAGUUA | 0.0323 ± 0.0068 | 0.00826 ± 0.0022
UCCUGGAUGUCGAUGCAUAGUAUCUUAGUUA | 0.0692 ± 0.013 | 0.00487 ± 0.0024
UCCUGGAUGAGCUUGCAUUGUAUUUAGUAA | 0.127 ± 0.021 | 0.00311 ± 0.0025
UCCUGGAUGUCCUUGCAUAGUAUUUAGUAUA | 0.191 ± 0.03 | 0.00617 ± 0.0026
UCCUGGUACAGCUUGCAUAGGUAUUUAGUUA | 0.0078 ± 0.0065 | 0.00574 ± 0.0037
UCCUGGAUGUCGAUGCAAAGUAUUUAGUUA | 0.00863 ± 0.0026 | 0.0036 ± 0.0027
UCCUCCUACUGCUUGCAUAGUAUUAAGUUA | 0.15 ± 0.018 | 0.00292 ± 0.0026
UCCUGGUACAGCUUGCAUUGUUUUUAGUUA | 0.0201 ± 0.0095 | 0.00647 ± 0.0034
